High-throughput results deposited in PubChem by National Center for Advancing Translational Sciences (NCATS).
An excerpt weighted towards active compounds, which were near 19% of everything screened.
DT40 TDP1 CPT = qHTS for Inhibitors of human tyrosyl-DNA phosphodiesterase 1 (TDP1): qHTS in cells in presence of CPT | Potency, µM (highest dose often 46.2 µM), most hits filed as inhibitors | 420,000 tested, 12% active | AID 686979, 2013 | chicken DT40 Tdp1-/-;hTDP1 cells + 20 nM CPT, ATP luminescence, 48 h; note: nearly all actives have a fitted effect of over 55% in size
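Chicken DT40 Tdp1-/- cells stably complemented with human TDP1 were seeded at 400 cells/well in medium containing 20 nM camptothecin, exposed to pin-transferred compounds, and grown at 37 °C for at least 48 hr. Viability was read as ATP luminescence.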
BCR signal inh = qHTS Assay to Find Inhibitors of Chronic Active B-Cell Receptor Signaling; Potency, µM (top dose mostly 46.1 µM), usual class: inhibitors; AID 493014, 2011; ABC-DLBCL IkBa-CBG/CBR reporter, luminescence ratio, 4 h; 340,000 tested, 0.05% active; active = well fitted inhibition curve with a large enough effect in the signal ratio, with a control signal flat, not every such curve was filed as active; inconclusive = small, poorly fitted or top-dose-only effect, or effect the other way, or a change in a side signal; the % refers to the signal ratio
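Doxycycline induced both beetle luciferases in TMD8 lymphoma cells; IKK-driven degradation limits the IkappaBalpha-fused green signal, while red luminescence normalises for cell number and nonspecific effects. Compounds tested up to 46 uM, 4 hrs.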
IL1B secr inh = qHTS for Inhibitors of Inflammasome Signaling: IL-1-beta AlphaLISA Primary Screen; activity change, % at 57.5 µM; THP-1 LPS/ATP IL-1B secretion, AlphaLISA, 16 h; stronger effect = lower value; 360,000 tested, 4.7% active; in the data active = activity change below about -50%; inconclusive = mostly about -30% to -49%
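THP-1 cells pretreated 1 hr with compounds (up to 57.5 uM final), then stimulated with LPS (250 ng/mL final) plus ATP (1.25 mM final); secreted IL-1B measured by AlphaLISA after 16 hr, decreased signal indicating inhibition.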
SW480 rereplic = A quantitative high throughput screen for small molecules that induce DNA re-replication in SW480 colon adenocarcinoma cells. SW480 DNA re-replication, Hoechst DNA content imaging, 48 h. Potency, µM (titrated, usually from 46.1 µM), hits mostly activators. 340,000 tested, 1.8% active. AID 624297, 2012; note: nearly all actives have a fitted effect of over 55% in size
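Cells (250 per well) received 23 nL compound or DMSO by pin tool and were kept 48 hr at 37 C, 5% CO2. Nuclei were then stained with Hoechst for 40 min and scanned for DNA content.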
MCF10A rereplic = A quantitative high throughput screen for small molecules that induce DNA re-replication in MCF 10a normal breast cells. Potency, µM (series often up to 46.1 µM), usual class: activators. MCF 10A DNA re-replication, Hoechst nuclear intensity, 48 h. 350,000 tested, 2.9% active. AID 624296, 2012; note: nearly all actives have a fitted effect of over 50% in size
DT40 TDP1 no CPT = qHTS for Inhibitors of human tyrosyl-DNA phosphodiesterase 1 (TDP1): qHTS in cells in absence of CPT. AID 686978, 2013. Potency, µM (series often up to 46.2 µM), actives largely listed as inhibitors. 420,000 tested, 15% active. DT40 Tdp1-/- hTDP1 cells, no CPT, ATP luminescence, 48 h; note: nearly all actives have a fitted effect of over 55% in size
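Stably hTDP1-transfected Tdp1-null chicken DT40 cells were treated with library compounds minus camptothecin and grown for at least 48 hr at 37 °C, after which cellular ATP was quantified by luminescence.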
Hits are given with their value; - = inactive; ? = inconclusive; . = not tested or not shown; [ ] = dose if it differs, or a comment. Unless noted, calls come from the whole dose curve; as a rule, active = well fitted curve in the direction sought with a large enough effect; inconclusive = small, poorly fitted or top-dose-only effect, or another doubt; inactive = no such curve, though single readings can be large; an effect the other way counts as inactive or inconclusive.

SMILES	DT40 TDP1 CPT	BCR signal inh	IL1B secr inh	SW480 rereplic	MCF10A rereplic	DT40 TDP1 no CPT
c1ccc(Cn2nnnc2C(c2cccs2)N2CCCCCC2)cc1 (configuration not stated)	-	-	-	-	-	-
O=C(NCCc1nnc2n1CCN(Cc1c(F)cccc1F)CC2)c1ccco1	-	.	.	.	.	-
Nc1nc(CCl)nc(Nc2ccc3ccccc3c2)n1	11.6µM	?	-98.9	-	?	14.6µM
CCc1noc(C)c1C(=O)N1CCN(S(=O)(=O)c2c(C)c(C)cc(C)c2C)CC1	-	-	-	-	-	?
CCOc1ccc2ccccc2c1C(=O)N1CCN(c2ccccc2)CC1	?	-	-	?	13µM	16µM
CN1C(=O)C2(C(C#N)=C(N)N(c3cc(Cl)cc(Cl)c3)C3=C2C(=O)CC(C)(C)C3)c2ccccc21 (configuration not stated)	21µM	.	-	-	-	?
CN(C)c1ccc(CNS(=O)(=O)c2csc(C(N)=O)c2)cc1	23µM	-	-	-	-	7.3µM
COc1ccc(-c2nn3c(C4CCCCC4)nnc3s2)cc1OC	14.6µM	14.1µM	-	-	-	?
COC(=O)c1ccc(-n2c(CCC(=O)O)ccc2-c2ccccc2)cc1	-	-	-	?	-	-
CC(C)(C)NC(=O)C(c1ccc(C(F)(F)F)cc1)n1c(=O)c(-c2cc3ccccc3[nH]2)nc2ccccc21 (configuration not stated)	?	.	-	.	.	?
COc1ccccc1NC(=O)c1ccc(S(=O)(=O)N2CCCC2)cc1	-	-	-	-	-	-
O=C(/C(C=Nc1ccc(F)cc1)=C(/O)c1ccco1)C(F)(F)F	-	?	-	?	-	-
COC(=O)[C@]12CCCCC=C1N(Cc1ccc(Cl)cc1Cl)C(=O)[C@H](CC(=O)NCCCCc1ccccc1)C2	?	.	-51	.	.	?
CNS(=O)(=O)c1cccc(C(=O)OCC(=O)c2c(N)n(Cc3ccccc3)c(=O)n(C)c2=O)c1	15µM	.	-	-	-	?
COc1cc(/C=C/c2ccccc2)cc(OC)c1	-	.	-	?	?	-
COc1ccc(NC(=S)Nc2ccc(F)cc2)c(OC)c1	?	.	-	-	-	?
CCC1CSC(=Nc2ccc(C)cc2)N1C(=O)CN1C(=O)NC2(CCCC2)C1=O (configuration not stated)	-	-	-	-	-	-
COc1cc(/C=C2\SC(=S)N(CCC(=O)Nc3cccc(O)c3)C2=O)cc(OC)c1OC	?	?	-98	-	?	16µM
COc1ccc(C(C(=O)NC2CCCCC2)N(C(=O)CCl)c2ccc(OC)cc2)cc1 (configuration not stated)	1.8µM	-	-90	?	18µM	1.5µM
COc1ccc(C#Cc2cnc3c(c2)C(=O)N([C@H](C)CO)C[C@@H](C)[C@H](CN(C)C(=O)CN(C)C)O3)cc1	-	.	-	.	.	-
CC(=O)Nc1ccc(S(=O)(=O)Nc2cc(S(=O)(=O)N3CCCCC3)ccc2O)cc1	-	-	-	-	?	-
O=C(NC1CCCC1)C(c1ccc(F)cc1)N(Cc1ccc(F)cc1)C(=O)CCl (configuration not stated)	3.3µM	?	-104	?	-	4.6µM
COCC(=O)OCC(=O)N1N=C(c2ccc(Cl)cc2)CC1c1ccco1 (configuration not stated)	-	-	-	-	-	-
CCCCOc1ncnc2c1[nH]c1ccc(C)cc12	?	?	.	-	-	21µM
Cc1cc(C)cc(-n2c(SCC(=O)NC3CCCCC3)nc3c([nH]c4ccccc43)c2=O)c1	16µM	.	.	.	.	?
SMILES	DT40 TDP1 CPT	BCR signal inh	IL1B secr inh	SW480 rereplic	MCF10A rereplic	DT40 TDP1 no CPT
COc1ccc2c(C)cc(SC3CCOC3=O)nc2c1 (configuration not stated)	-	-	-	-	-	-
Cc1ccc(-c2ccc(=O)n(CC(=O)Nc3ccc(C)cc3Cl)n2)cc1	-	.	.	.	.	-
CC(=O)C(Sc1nccc(-c2cccs2)n1)C(C)=O	?	-	-	-	-	18µM
CCOc1ccc(CC(=O)N2CCN=C2SCc2ccc([N+](=O)[O-])cc2)cc1	?	-	-97	-	-	29µM
COc1cc2c(c(O)c1OC)C(=O)C(OC)CCC2 (configuration not stated)	-	-	-	-	-	-
O=C(Nc1ccc2nc(SCC(=O)N3CCOCC3)sc2c1)c1ccccc1Cl	?	.	.	.	.	18µM
CC(C)NC(=O)C1(S(=O)(=O)c2ccccc2)CC=CC1	-	-	-	-	-	-
COc1ccc(NC(=O)c2cccc3c(-c4cccnc4)coc23)cc1	12µM	.	-	.	.	21µM
COCCN1CCN(Cc2ccc(C(=O)NC(C)C)cc2)C(=O)C1=O	-	.	.	.	.	-
COc1ccc(-c2c/c(=N\c3nc(-c4ccccc4)c(C)s3)c3ccccc3o2)cc1O	5.8µM	?	-	?	?	4.11µM
C=C(C)COC(=O)C1CC2OC2CC1C(=O)OCC(=C)C (configuration not stated)	-	.	-	-	-	-
CC1(C(=O)NS(=O)(=O)C2CC2)CCCN(C(=O)c2ccccc2C(F)(F)F)C1 (configuration not stated)	6.5µM	.	-	.	.	5.8µM
CCC1CCCCN1S(=O)(=O)c1ccc(NC(=O)c2cccs2)cc1 (configuration not stated)	23µM	?	?	-	?	16µM
CCOC(=O)N1CCN(Cc2nc3cc(NC(=O)c4ccc(OC)cc4)ccc3n2C(C)C)CC1	4.11µM	.	.	.	.	?
C[C@@H](CN1C2=NC[C@H](Cc3ccccc3)N2C[C@H]1Cc1ccc(O)cc1)NC(=O)CCC1CCCCC1	7.3µM	?	?	-	-	12µM
CC(C)C[C@@H](CN1CCC[C@@H]1CN1C(=S)NC[C@@H]1Cc1ccc(O)cc1)N1C[C@H](Cc2ccc(O)cc2)N(CC2CCCCCC2)C1=S	18µM	.	-82	.	.	16µM
CN(C(=O)c1cccc(NC(=O)Cc2ccc(NC(=O)C3CCCN(C(=O)C4CCCCC4)C3)cc2)c1)C1CCCCC1 (configuration not stated)	?	.	-	-[9.22 µM]	?	?
COc1ccccc1-c1ccc2c(c1)C(C)(Cc1ccc(Cl)cc1)C(=O)N2 (configuration not stated)	-	.	-	.	.	-
COc1cc2c(c(OC)c1OC)-c1ccc(SC)c(=O)cc1C(NC(=O)c1ccccc1)CC2 (configuration not stated)	0.015µM	.	?	0.015µM	?	0.016µM
COc1ccccc1NC(=O)Nc1nnc(C(C)C)s1	-	?	-	-	-	-
Cc1nn(-c2ccccc2)c(C)c1/C=N/NC(=O)CSc1nc2ccccc2c(=O)n1-c1ccc(Br)cc1	?	-	-	-	13µM	?
CCOc1ccc(C2=CSC3=NCCN23)cc1[N+](=O)[O-]	-	?	-	-	-	-
O=C(CCSc1ccc(Cl)cc1)N1CCN(c2ncccn2)CC1	13µM	-	-	-	-	?
